The values below come from PubChem BioAssay (NCATS).

Results filed as inconclusive are left out. Calls of active or inactive are those of the source. The call rests on the fitted dose curve; in most records, active means well fitted cell-killing curve with a large enough effect; inconclusive means small, poorly fitted or top-dose-only effect, or effect the other way; inactive means no such curve, though single readings can be large or run the other way.
Potency means the concentration at half of the fitted maximal effect.

The nature of one experiment: Quantitative High-Throughput drug screen in 47 multiple myeloma cell lines against the NCATS MIPE library collection: KMS11_JCRBsus cell viability assay (AID 1919873). Further: nearly all actives have a fitted effect of over 50% in size. To be noted: KMS11 myeloma viability, CellTiter-Glo ATP luminescence, 48 h; series mostly up to 45.8 µM. In short, it runs like this: (§1)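 ATP-based CellTiter-Glo luminescence after 48 h drug exposure (37 °C, 5% CO2) of 500 myeloma cells per well. DMSO-only wells set 100% viability, media-only wells 0%; MIPE 4.0 library added by pin tool.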
In the case of `O=C(NC1CCOCC1)c1ccc(-c2cc(-c3cn[nH]c3-c3ccccn3)ccn2)cc1`, the Potency result is “inactive”.
Same read-out and setting: next, `O=c1cc(-c2cccc3c2Sc2ccccc2S3)oc(N2CCOCC2)c1`: 20.9 µM (active); `Clc1ccc(CCC(Cn2ccnc2)Sc2c(Cl)cccc2Cl)cc1` (centres undefined): 20.9 µM (active).
Regarding `N#CC(=C(N)Sc1ccccc1N)C(C#N)=C(N)Sc1ccccc1N`, the Potency is 8.33 µM (active).
Still for that read-out and setting: under `O=C1Nc2ccc(Cl)cc2C(C#CC2CC2)(C(F)(F)F)O1` (centres undefined) stands 20.9 µM (active); under `CN(C)Cc1ccc(-c2nc3cccc4c3n2CCNC4=O)cc1`, 26.4 µM (active); under `NC(=O)c1ccc2nc(-c3ccc(Oc4ccc(Cl)cc4)cc3)[nH]c2c1`, 11.8 µM (active).
On to `Cc1cnc(C(=O)O)c[n+]1[O-]`, for which the Potency entry was “inactive”.
Still for that read-out and setting: next, `O=C(O)c1ccc(-c2cc3cccnc3c(-c3ccc4nonc4c3)n2)cc1`: 26.4 µM (active); `NC(=O)c1cccc(-c2cc(Nc3ccc(OC(F)(F)F)cc3)ncn2)c1`: 29.6 µM (active); `CCNc1cc(NC2CCC(O)CC2)nc(Nc2ccc3c(ccn3Cc3ccccc3)c2)n1` (centres undefined): 20.9 µM (active).

The next experiment can be described thus: Quantitative High-Throughput drug screen in 47 multiple myeloma cell lines against the NCATS MIPE library collection: KMS28BM_JCRB cell viability assay (AID 1919874). Further: nearly all actives have a fitted effect of over 35% in size. To be noted: CellTiter-Glo ATP, 48 h; series mostly up to 45.8 µM. The gist of the method: as §1
In general terms: ATP-based viability assays read luminescence as a measure of living cells.
With `O=C(NC1CCOCC1)c1ccc(-c2cc(-c3cn[nH]c3-c3ccccn3)ccn2)cc1`, the Potency entry is “inactive”.
On the same count and under the same terms, next, `C=CCc1ccc(O)c(-c2ccc(O)c(CC=C)c2)c1`: 23.5 µM (active).
The same measure, in the same setting: under `O=c1ccn([C@@H]2O[C@H](CO)[C@H](O)[C@H]2O)c(=O)[nH]1` stands “inactive”; under `C[N+](C)(C)CC(=O)O`, “inactive”.
For the compound `O=C1c2c(O)cc(O)cc2O[C@H](c2cc(O)c(O)c(O)c2)[C@H]1O`, the Potency entry was “inactive”.
Still for that read-out and setting: under `O=C1Nc2ccc(Cl)cc2C(C#CC2CC2)(C(F)(F)F)O1` (centres undefined) stands 20.9 µM (active); under `O=C1NC(=O)C(=Cc2ccc3c(c2)OC(F)(F)O3)S1`, “inactive”; under `O=c1cc(N2CCOCC2)oc2c(-c3cccc4c3sc3ccccc34)cccc12`, 3.72 µM (active).
Turning to `CO[C@@H](C(=O)N1Cc2[nH]nc(NC(=O)c3ccc(N4CCN(C)CC4)cc3)c2C1)c1ccccc1`, the Potency is 1.66 µM (active).
Same read-out and setting: under `Cc1ccc(F)c(NC(=O)Nc2ccc(-c3cccc4[nH]nc(N)c34)cc2)c1` stands 8.33 µM (active).
The same measure, in the same setting: next, `CCOC1OC(=O)C[C@H]1NC(=O)[C@@H]1CCCN1C(=O)[C@@H](NC(=O)c1ccc(N)c(Cl)c1)C(C)(C)C` (some centres undefined): “inactive”.
Still for that read-out and setting: next, `O=C1NC(=O)C(=Cc2ccc(-c3ccc(F)cc3)o2)S1`: “inactive”; `Cc1cnc(C(=O)O)c[n+]1[O-]`: “inactive”.
On to `CCS(=O)(=O)N1CC(CC#N)(n2cc(-c3ncnc4[nH]ccc34)cn2)C1`, for which the Potency is 23.5 µM (active).
On the same count and under the same terms, under `O=C(O)c1ccc(-c2cc3cccnc3c(-c3ccc4nonc4c3)n2)cc1` stands 26.4 µM (active).
Still for that read-out and setting: next, `O=c1c(O)c(-c2ccc(O)cc2)oc2cc(O)cc(O)c12`: 4.69 µM (active); `CC=CCC=CCCC(=O)[C@H]1O[C@@H]1C(N)=O`: 14.8 µM (active); `O=C(O)C=Cc1ccc(O)c(O)c1`: “inactive”.
